Source: PMC5540273 (PLoS ONE, 2017)

Tested on: EPHA8
Details: concentration: 1 μM,replicates: in singlicate; n = 1
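Note: KINOMEscan kinase panel screen.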

Compound	%Inh
Cl.Cl.NC[C@H](Cc1ccc(C(F)(F)F)cc1)NC(=O)c1cc(Br)c(-c2ccnc3[nH]ccc23)s1 [GSK1487252]	47%
Nc1nc(Nc2ccccc2)cc(-c2ccc3c(N)n[nH]c3c2)n1 [GSK2225749]	0%
CC(C)Nc1cc(-c2ccc3c(N)n[nH]c3c2)nc(N)n1 [GSK2221681]	18%
CC(C)N1C(=O)Cc2cc(Nc3ncc(C(F)(F)F)c(NCc4cccc(S(C)(=O)=O)c4)n3)ccc21	5%
Cl.Cl.NC[C@H](CC1CCCCC1)NC(=O)c1cc(Br)c(-c2ccnc3[nH]ccc23)s1 [GSK1581427]	52%
CN(C)CC(O)COc1ccc(Nc2nccc(-c3cnn4nc(N5CCOCC5)ccc34)n2)cc1 (stereo not drawn) [GW767488]	0%
CCN(CC)CCOc1ccc(Nc2ncc3cc(-c4c(Cl)cccc4Cl)c(=O)n(C)c3n2)cc1 [SB-601273]	99.6%
Cc1n[nH]c2ccc(-c3cc(OC[C@@H](N)Cc4ccccc4)cnc3-c3ccoc3)cc12.O=C(O)C(F)(F)F.O=C(O)C(F)(F)F [GSK507358]	21%
Cc1occc1-c1nc(N)c(OC[C@@H](N)Cc2c[nH]c3ccccc23)cc1-c1cc2c(C)n[nH]c2cn1 [GSK1660450]	24%
C[C@@H]1CCN(C(=O)CC#N)C[C@@H]1N(C)c1ncnc2[nH]ccc12	10%
Cl.Oc1cc(-c2nc(-c3ccccc3)[nH]c2-c2ccncc2)ccc1Cl [SB-386023]	14%
O=C(NCCCN1CCOC1=O)c1cnc(NCc2cc(Cl)ccc2Cl)nc1NC1CCCC1	4%
Cc1cc(C(=O)Nc2ccc(Oc3ccc4nc(NC(=O)C5CC5)cn4n3)cc2)nn1-c1ccccc1	37%
Cl.Cl.Nc1nc(-c2ccc3c(N)n[nH]c3c2)cc(N2CCCC(NC(=O)c3ccccc3)C2)n1 (stereo not drawn) [GSK2286775]	16%
CCN(CC)CCCCNc1ncc2cc(-c3c(Cl)cccc3Cl)c(NC(=O)NC(C)(C)C)nc2n1	99.9%
Cc1ccc2c(-c3ccncc3)c(-c3ccc(F)cc3)nn2c1.Cl [GW461484]	15%
COc1ccc(C[C@@H](CN)NC(=O)c2cc(Br)c(-c3ccnc4[nH]ccc34)s2)cc1.Cl.Cl [GSK1389063]	59%
O=C(NCCNc1ccnc(NCc2ccc(F)cc2)n1)c1cc2ccccc2s1 [GSK1379944]	34%
CN(C)CCOc1ccc(-c2cc(-c3c[nH]nc3-c3ccccn3)ccn2)cc1 [GW835314]	14%
CNC(=O)c1ccccc1Sc1ccc2c(/C=C/c3ccccn3)n[nH]c2c1	0%
NC(=O)c1cc(-c2ccccc2)cc2c(C3CCNCC3)c[nH]c12 [GSK301362]	23%
CCn1c(-c2nonc2N)nc2c(C#CC(C)(C)O)nc(OCCN)cc21.Cl.Cl [GSK902056]	2%
C[C@H]1Oc2cc(cnc2N)-c2c(nn(C)c2C#N)CN(C)C(=O)c2ccc(F)cc21	2%
C[C@@H](Oc1cc(-c2cnn(C3CCNCC3)c2)cnc1N)c1c(Cl)ccc(F)c1Cl	54%
C=CC(=O)Nc1cc2c(Nc3ccc(F)c(Cl)c3)ncnc2cc1OCCCN1CCOCC1 [GW781483]	33%
Cc1ccc(-n2nc(C(C)(C)C)cc2NC(=O)Nc2ccc(OCCN3CCOCC3)c3ccccc23)cc1 [GW839464]	86%
Cc1cc2cn[nH]c2cc1-c1cccc2c(N)c(C(N)=O)nnc12	11%
